Reference: the supplement of paper PMC10849652
Of roughly 7,900 targets only a part is listed; those with a hit were picked by preference. About 0.6% of all pairs of compound and target were hits.

How the values were obtained:
Test in all cases: log2 fold change, soluble protein after heating vs DMSO (PISA); higher = thermal stabilisation; K562 cells, 10 uM, 30 min; active = over 0.2 and 3.5 SD of the protein, either way, in both replicates (recomputed)
[1] = compound: CC[C@@H]1C(=O)N(C)c2cnc(Nc3ccc(C(=O)NC4CCN(C)CC4)cc3OC)nc2N1C1CCCC1
Method in brief: (§1)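 Aliquots of K562 cells (2×10^6 cells/mL) treated with 10 μM compound for 30 min were heated for 3 min over 48°C-58°C. After pooling and extraction in PBS with 0.5% NP-40 at 4°C, soluble protein from a 21,000xg, 90 min spin was quantified by TMTpro 16plex LC-MS/MS with channel sums equalised. Thermal stability is expressed against control samples, from duplicates, as a log2 fold change.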

[2] = compound: CC[C@@H]1C(=O)N(C)c2cnc(Nc3ccc(C(=O)N[C@H]4CC[C@H](N5CCN(CC6CC6)CC5)CC4)cc3OC)nc2N1C(C)C [volasertib]
Method in brief: as §1

[3] = compound: CC[C@H](C)N1C=C(C2=C(C=C(C=C21)C3=CN=C(C=C3)N4CCNCC4)C(=O)NCC5=C(C=C(NC5=O)C)C)C
Method in brief: as §1

[4] = compound: CC[C@H](C)[C@@H](C(=O)N[C@@H]([C@@H](C)O)C(=O)N[C@@H](CC(C)C)C(=O)[C@]1(CO1)C)NC(=O)[C@H]([C@@H](C)CC)N(C)C(=O)C [epoxomicin]
Method in brief: as §1

[5] = compound: CCn1c(C(=O)N(C2CC2)C2CC2)cc2c3c(ncn3C)c(Nc3cc(C)n(C)n3)nc21
Method in brief: as §1

[6] = compound: CCn1cc(-c2ccnc3[nH]c(-c4cccc(CN(C)C)c4)cc23)c(-c2ccc(NC(=O)N(C)C)cc2)n1
Method in brief: as §1

[7] = compound: CN(C)CC(=O)Nc1ccc2[nH]c(=O)c3ccccc3c2c1
Method in brief: as §1

[8] = compound: CN(CCOC1=CC=C(C=C1)C[C@H]2C(=O)NC(=O)S2)C3=CC=CC=N3 (racemic) [rosiglitazone]
Method in brief: as §1

[9] = compound: CN1C2=C(C3=C1C(=O)N(N=C3)CC4=CC(=CC=C4)N)SC(=C2)S(=O)C
Method in brief: as §1

[10] = compound: CN1CCC(CNc2ccc3ncc(-c4cccc(OC(F)(F)F)c4)n3n2)CC1
Method in brief: as §1

[11] = compound: CN1CCN(CCOc2cc(OC3CCOCC3)c3c(Nc4c(Cl)ccc5c4OCO5)ncnc3c2)CC1 [saracatinib]
Method in brief: as §1

[12] = compound: CN1CCN(c2nc(C3=C(c4c[nH]c5ccccc45)C(=O)NC3=O)c3ccccc3n2)CC1 [sotrastaurin]
Method in brief: as §1

[13] = compound: CN1CC[C@H](c2c(O)cc(O)c3c(=O)cc(-c4ccccc4Cl)oc23)[C@H](O)C1 [alvocidib]
Method in brief: as §1

[14] = compound: CN1CCc2c(c3ccccc3n2Cc2ccc(C(=O)NO)cc2)C1 [Tubastatin A]
Method in brief: as §1

[15] = compound: CNC(=O)C1=CC=CC=C1NC2=NC(=NC=C2Cl)NC3=C(C=C(C=C3)N4CCOCC4)OC
Method in brief: as §1

[16] = compound: CNC(=O)c1ccc(Nc2ncc(C(F)(F)F)c(NCc3nccnc3N(C)S(C)(=O)=O)n2)cc1 [defactinib]
Method in brief: as §1

[17] = compound: CNCc1ccc(-c2[nH]c3cc(F)cc4c3c2CCNC4=O)cc1 [rucaparib]
Method in brief: as §1

[18] = compound: CNc1nc(-c2ccc3c(N)n[nH]c3c2)cc(N2C[C@@H](C(=O)NC3CCCCC3)CC[C@H]2C)n1
Method in brief: as §1

[19] = compound: COC(=O)N[C@@H](C)CNc1nccc(-c2cn(C(C)C)nc2-c2cc(Cl)cc(NS(C)(=O)=O)c2F)n1 [encorafenib]
Method in brief: as §1

[20] = compound: COC(=O)[C@H](CCSC)NC(=O)C1=C(C=C(C=C1)NC[C@H](CS)N)C2=CC=CC=C2
Method in brief: as §1

Measured: log2 fold change

EXOC2 (UniProt Q96KP1)
active: [10] -0.386
inactive: [1] -0.13 | [2] -0.463 | [3] -0.041 | [4] 0 | [5] -0.089 | [6] 0.044 | [7] 0.058 | [8] 0.01 | [9] 0.123 | [11] -0.058 | [12] -0.214 | [13] -0.01 | [14] 0.044 | [15] 0.064 | [16] -0.096 | [17] 0.136 | [18] -0.004 | [19] 0.126 | [20] -0.085

EDC4 (UniProt Q6P2E9)
Sequence of UniProt Q6P2E9 (Q6P2E9 whole entry, looked up): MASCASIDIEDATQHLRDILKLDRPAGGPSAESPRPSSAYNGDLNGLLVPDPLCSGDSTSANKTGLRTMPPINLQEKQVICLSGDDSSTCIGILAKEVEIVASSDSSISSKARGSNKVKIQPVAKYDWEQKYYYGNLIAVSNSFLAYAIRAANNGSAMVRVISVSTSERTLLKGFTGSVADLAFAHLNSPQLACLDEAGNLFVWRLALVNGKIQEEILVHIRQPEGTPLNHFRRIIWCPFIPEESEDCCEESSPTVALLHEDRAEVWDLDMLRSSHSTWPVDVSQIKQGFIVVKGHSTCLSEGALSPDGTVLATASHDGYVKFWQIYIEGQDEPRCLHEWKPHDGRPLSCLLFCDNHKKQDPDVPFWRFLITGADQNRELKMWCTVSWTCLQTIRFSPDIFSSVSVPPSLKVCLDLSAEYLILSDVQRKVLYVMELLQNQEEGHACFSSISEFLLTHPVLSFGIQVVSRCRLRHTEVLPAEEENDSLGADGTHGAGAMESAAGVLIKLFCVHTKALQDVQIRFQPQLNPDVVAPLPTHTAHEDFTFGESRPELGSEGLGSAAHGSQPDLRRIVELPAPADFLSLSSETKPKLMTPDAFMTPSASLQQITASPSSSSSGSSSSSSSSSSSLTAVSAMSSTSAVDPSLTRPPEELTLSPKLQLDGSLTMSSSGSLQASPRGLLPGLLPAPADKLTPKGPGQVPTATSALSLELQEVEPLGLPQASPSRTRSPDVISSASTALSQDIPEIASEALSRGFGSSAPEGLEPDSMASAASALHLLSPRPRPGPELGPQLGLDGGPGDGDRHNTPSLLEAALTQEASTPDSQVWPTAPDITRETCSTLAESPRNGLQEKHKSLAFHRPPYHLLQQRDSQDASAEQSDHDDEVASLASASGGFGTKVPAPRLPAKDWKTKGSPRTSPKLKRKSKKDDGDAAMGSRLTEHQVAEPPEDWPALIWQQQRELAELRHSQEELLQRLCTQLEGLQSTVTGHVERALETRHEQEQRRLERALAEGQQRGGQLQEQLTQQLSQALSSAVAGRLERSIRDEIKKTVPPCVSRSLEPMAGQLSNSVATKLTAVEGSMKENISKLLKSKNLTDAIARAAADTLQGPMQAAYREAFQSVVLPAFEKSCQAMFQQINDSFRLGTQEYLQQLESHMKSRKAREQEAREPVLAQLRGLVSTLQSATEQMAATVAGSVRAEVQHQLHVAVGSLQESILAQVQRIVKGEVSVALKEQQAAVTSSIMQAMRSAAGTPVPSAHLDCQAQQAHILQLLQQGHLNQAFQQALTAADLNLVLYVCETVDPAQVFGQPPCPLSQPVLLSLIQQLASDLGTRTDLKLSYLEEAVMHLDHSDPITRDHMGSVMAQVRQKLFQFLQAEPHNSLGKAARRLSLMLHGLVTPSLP
inactive: [1] -0.126 | [3] 0.042 | [4] 0 | [5] -0.009 | [6] 0.039 | [7] -0.006 | [8] 0.014 | [9] 0.07 | [10] -0.084 | [11] -0.023 | [12] -0.109 | [13] -0.167 | [14] 0.016 | [15] -0.163 | [16] -0.148 | [17] -0.012 | [18] -0.099 | [19] 0.113 | [20] 0.005
active: [2] -0.47

DCAF6 isoform 3 (UniProt Q58WW2)
Sequence of UniProt Q58WW2 (Q58WW2 whole entry, looked up): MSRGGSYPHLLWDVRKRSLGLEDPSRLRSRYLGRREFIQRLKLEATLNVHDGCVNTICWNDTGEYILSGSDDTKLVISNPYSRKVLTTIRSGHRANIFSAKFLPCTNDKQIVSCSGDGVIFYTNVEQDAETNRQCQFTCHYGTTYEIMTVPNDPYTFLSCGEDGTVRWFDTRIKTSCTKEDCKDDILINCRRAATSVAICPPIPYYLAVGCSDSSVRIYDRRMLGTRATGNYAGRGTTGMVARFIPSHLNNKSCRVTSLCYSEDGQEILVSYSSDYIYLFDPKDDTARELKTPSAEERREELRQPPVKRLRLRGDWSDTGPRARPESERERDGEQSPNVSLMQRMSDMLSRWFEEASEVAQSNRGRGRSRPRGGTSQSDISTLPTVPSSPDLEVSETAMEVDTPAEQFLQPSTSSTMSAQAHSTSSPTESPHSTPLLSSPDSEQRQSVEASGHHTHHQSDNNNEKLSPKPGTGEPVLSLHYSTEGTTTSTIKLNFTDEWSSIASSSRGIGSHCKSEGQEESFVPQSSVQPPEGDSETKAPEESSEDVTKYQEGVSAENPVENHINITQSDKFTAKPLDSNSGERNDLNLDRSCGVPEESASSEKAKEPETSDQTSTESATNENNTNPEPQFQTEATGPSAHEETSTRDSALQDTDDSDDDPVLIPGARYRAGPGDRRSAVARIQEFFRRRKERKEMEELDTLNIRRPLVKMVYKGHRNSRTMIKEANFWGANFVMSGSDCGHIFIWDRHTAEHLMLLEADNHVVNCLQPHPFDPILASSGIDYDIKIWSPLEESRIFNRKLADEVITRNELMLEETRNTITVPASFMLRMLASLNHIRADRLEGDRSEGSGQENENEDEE
inactive: [1] 0.077 | [2] 0.05 | [3] -0.064 | [4] 0.025 | [5] 0.013 | [6] -0.03 | [7] -0.035 | [8] 0.006 | [9] 0.006 | [10] 0.004 | [11] 0.093 | [12] 0.001 | [13] 0.001 | [14] -0.05 | [15] -0.027 | [16] -0.012 | [17] -0.028 | [18] -0.051 | [19] 0 | [20] 0.034

EEF1G isoform 2 (UniProt P26641)
Sequence of UniProt P26641 (P26641 whole entry, looked up): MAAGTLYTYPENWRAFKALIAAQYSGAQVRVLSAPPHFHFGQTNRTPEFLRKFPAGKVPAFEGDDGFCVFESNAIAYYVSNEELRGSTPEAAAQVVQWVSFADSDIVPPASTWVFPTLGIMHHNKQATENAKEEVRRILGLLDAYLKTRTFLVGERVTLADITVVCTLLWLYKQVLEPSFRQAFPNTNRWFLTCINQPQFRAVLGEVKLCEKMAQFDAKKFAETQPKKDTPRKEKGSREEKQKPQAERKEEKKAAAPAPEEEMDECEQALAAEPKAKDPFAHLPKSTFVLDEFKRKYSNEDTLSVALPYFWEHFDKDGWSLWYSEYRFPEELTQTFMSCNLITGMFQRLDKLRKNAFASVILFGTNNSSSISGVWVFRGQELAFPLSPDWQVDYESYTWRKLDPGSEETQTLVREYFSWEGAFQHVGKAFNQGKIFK
active: [2] -0.364
inactive: [1] -0.164 | [3] 0.075 | [4] 0.008 | [5] -0.012 | [6] -0.005 | [7] 0.022 | [8] 0.005 | [9] 0.011 | [10] 0.016 | [11] -0.012 | [12] -0.041 | [13] -0.044 | [14] -0.008 | [15] 0.075 | [16] -0.051 | [17] 0.045 | [18] 0.02 | [19] 0.076 | [20] -0.047

DHFR (UniProt P00374)
inactive: [1] 0.002 | [2] -0.11 | [3] 0.088 | [4] -0.013 | [5] -0.101 | [6] -0.077 | [7] 0.091 | [8] 0.046 | [9] 0.113 | [11] -0.193 | [13] 0.215 | [15] -0.115 | [16] -0.109 | [17] 0.39 | [18] 0.036 | [19] 0.109 | [20] -0.059
active: [10] 1.64 | [12] 1.66 | [14] 1.77

CTSL (UniProt P07711)
inactive: [1] -0.124 | [2] -0.247 | [3] -0.045 | [4] 0.017 | [5] 0.014 | [6] 0.196 | [7] -0.074 | [8] -0.037 | [9] 0.019 | [10] -0.306 | [11] 0.113 | [12] 0.05 | [13] 0.085 | [14] 0.038 | [15] 0.024 | [16] 0.032 | [17] 0.049 | [18] 0.018 | [19] -0.008 | [20] 0.02

DBR1 (UniProt Q9UK59)
Sequence of UniProt Q9UK59 (Q9UK59 whole entry, looked up): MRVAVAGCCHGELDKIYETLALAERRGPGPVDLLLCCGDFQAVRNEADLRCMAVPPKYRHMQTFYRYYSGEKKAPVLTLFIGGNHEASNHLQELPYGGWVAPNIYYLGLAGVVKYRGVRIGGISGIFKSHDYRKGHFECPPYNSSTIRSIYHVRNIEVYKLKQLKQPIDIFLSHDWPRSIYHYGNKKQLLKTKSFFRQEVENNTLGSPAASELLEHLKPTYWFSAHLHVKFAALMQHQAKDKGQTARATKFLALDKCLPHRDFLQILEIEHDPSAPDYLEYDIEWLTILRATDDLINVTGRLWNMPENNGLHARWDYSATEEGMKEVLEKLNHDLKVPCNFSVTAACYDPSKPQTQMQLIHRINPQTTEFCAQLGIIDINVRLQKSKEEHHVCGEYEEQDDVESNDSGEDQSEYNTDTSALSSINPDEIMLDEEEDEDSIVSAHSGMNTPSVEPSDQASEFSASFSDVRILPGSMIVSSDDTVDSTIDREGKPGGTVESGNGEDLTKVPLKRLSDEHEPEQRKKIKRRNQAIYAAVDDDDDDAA
inactive: [1] 0.037 | [2] 0 | [3] 0.008 | [4] -0.018 | [5] -0.017 | [6] 0.015 | [7] -0.019 | [8] -0.002 | [9] -0.034 | [10] 0.015 | [11] 0.048 | [12] 0.019 | [13] -0.002 | [14] -0.012 | [15] -0.033 | [16] -0.012 | [17] -0.007 | [18] -0.004 | [19] -0.012 | [20] -0.011

EXOC5 (UniProt O00471)
inactive: [1] -0.236 | [3] 0.093 | [4] 0.041 | [5] -0.046 | [6] 0.022 | [7] 0.066 | [8] 0.044 | [9] 0.054 | [10] -0.215 | [11] -0.043 | [12] -0.209 | [13] -0.008 | [14] 0.015 | [15] 0.042 | [16] -0.064 | [17] 0.091 | [18] -0.06 | [19] 0.083 | [20] -0.071
active: [2] -0.596

DHRS7B (UniProt Q6IAN0)
active: [10] 0.538
inactive: [1] -0.079 | [2] -0.147 | [3] -0.043 | [4] -0.106 | [5] 0.004 | [6] 0.059 | [7] -0.002 | [8] 0.021 | [9] -0.122 | [11] -0.003 | [12] 0.148 | [13] -0.18 | [14] -0.019 | [15] 0.051 | [16] -0.067 | [17] 0.029 | [18] 0.071 | [19] -0.008 | [20] -0.016

CTSB (UniProt P07858)
inactive: [3] -0.009 | [4] -0.011 | [5] 0.017 | [6] -0.047 | [7] 0.021 | [8] -0.007 | [9] -0.07 | [11] 0.05 | [12] 0.064 | [13] 0 | [14] 0.002 | [15] 0.052 | [16] -0.014 | [17] -0.073 | [18] -0.009 | [19] 0.013 | [20] -0.008
active: [1] -1.16 | [2] -1.72 | [10] -0.936

CTU1 (UniProt Q7Z7A3)
active: [10] -0.233
inactive: [1] -0.052 | [2] -0.117 | [3] 0.026 | [4] 0.045 | [5] -0.017 | [6] -0.057 | [7] 0.065 | [8] 0.055 | [9] -0.098 | [11] 0.01 | [12] -0.038 | [13] -0.19 | [14] -0.029 | [15] -0.045 | [16] -0.036 | [17] -0.003 | [18] 0.09 | [19] 0.02 | [20] -0.031

EBNA1BP2 (UniProt Q99848)
inactive: [1] 0.167 | [2] 0.351 | [3] 0.021 | [4] -0.343 | [5] -0.059 | [6] 0.132 | [7] -0.106 | [8] -0.25 | [9] 0.379 | [10] 0.197 | [11] -0.081 | [12] -0.138 | [13] 0.165 | [14] 0.34 | [15] -0.047 | [16] 0.512 | [17] 0.23 | [18] 0.142 | [19] 0.13 | [20] 0.086

DYNC1I2 isoform 5 (UniProt Q13409)
Sequence of UniProt Q13409 (Q13409 whole entry, looked up): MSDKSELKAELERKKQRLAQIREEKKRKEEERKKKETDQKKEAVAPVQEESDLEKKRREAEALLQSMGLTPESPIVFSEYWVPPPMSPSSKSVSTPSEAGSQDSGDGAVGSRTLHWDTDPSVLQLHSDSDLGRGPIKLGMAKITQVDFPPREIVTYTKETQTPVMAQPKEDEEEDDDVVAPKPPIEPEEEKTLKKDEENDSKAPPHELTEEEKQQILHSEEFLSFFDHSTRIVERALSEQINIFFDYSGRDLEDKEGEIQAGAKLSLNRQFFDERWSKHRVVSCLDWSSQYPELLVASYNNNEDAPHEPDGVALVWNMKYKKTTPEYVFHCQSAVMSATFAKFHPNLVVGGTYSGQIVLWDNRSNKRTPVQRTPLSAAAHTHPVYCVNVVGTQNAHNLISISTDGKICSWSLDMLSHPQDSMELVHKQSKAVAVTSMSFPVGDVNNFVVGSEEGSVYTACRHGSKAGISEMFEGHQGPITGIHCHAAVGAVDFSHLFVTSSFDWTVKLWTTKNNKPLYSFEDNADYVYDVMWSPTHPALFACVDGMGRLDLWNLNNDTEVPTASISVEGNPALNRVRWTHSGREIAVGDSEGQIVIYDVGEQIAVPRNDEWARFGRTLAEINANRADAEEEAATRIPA
inactive: [1] 0.004 | [2] 0.005 | [3] 0.004 | [4] 0.026 | [5] 0.011 | [6] -0.003 | [7] 0.002 | [8] -0.024 | [9] -0.041 | [10] -0.035 | [11] 0.012 | [12] 0.021 | [13] -0.033 | [14] 0.003 | [15] 0.012 | [16] 0.001 | [17] -0.006 | [18] -0.005 | [19] -0.014 | [20] 0.028

DDX46 (UniProt Q7L014)
Sequence of UniProt Q7L014 (Q7L014 whole entry, looked up): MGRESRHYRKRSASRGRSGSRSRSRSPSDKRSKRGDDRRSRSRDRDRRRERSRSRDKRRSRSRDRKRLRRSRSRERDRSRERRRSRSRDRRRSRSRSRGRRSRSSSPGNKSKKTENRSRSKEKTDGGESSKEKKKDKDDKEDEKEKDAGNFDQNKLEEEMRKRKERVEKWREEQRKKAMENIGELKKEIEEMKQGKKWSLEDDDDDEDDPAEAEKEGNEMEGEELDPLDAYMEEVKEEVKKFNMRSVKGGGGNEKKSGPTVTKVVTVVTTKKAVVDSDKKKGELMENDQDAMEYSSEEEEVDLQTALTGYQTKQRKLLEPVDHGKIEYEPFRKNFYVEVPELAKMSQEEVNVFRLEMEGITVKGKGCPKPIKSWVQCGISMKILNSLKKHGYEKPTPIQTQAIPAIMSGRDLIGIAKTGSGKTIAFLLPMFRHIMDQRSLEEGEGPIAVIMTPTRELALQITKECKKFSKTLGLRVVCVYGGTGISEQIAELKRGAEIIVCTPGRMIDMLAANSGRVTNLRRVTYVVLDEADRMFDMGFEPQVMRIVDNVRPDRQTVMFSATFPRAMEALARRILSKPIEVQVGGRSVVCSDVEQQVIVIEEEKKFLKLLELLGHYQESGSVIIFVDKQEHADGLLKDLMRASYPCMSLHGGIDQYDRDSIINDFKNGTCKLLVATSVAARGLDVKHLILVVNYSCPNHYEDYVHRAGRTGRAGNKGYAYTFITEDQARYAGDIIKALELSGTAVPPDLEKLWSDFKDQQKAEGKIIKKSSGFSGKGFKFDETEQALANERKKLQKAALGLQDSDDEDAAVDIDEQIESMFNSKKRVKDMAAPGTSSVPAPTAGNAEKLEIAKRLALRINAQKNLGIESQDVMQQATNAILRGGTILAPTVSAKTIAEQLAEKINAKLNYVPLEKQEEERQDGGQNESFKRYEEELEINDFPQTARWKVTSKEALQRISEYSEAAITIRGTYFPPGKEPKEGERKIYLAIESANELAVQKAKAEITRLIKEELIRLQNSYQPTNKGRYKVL
inactive: [1] -0.259 | [2] -0.275 | [3] 0.087 | [4] 0.192 | [5] -0.211 | [6] -0.129 | [7] 0.133 | [8] 0.106 | [9] -0.066 | [10] 0.087 | [11] 0 | [12] -0.197 | [13] -0.157 | [14] 0.101 | [15] 0.054 | [16] -0.296 | [17] -0.125 | [18] 0.028 | [19] 0.05 | [20] -0.085

DIP2A (UniProt Q14689)
inactive: [1] -0.065 | [2] 0.026 | [3] -0.037 | [4] -0.017 | [5] 0.037 | [6] -0.063 | [7] -0.041 | [8] -0.034 | [9] -0.045 | [10] 0.057 | [11] 0.082 | [12] 0.054 | [13] -0.095 | [14] -0.094 | [15] 0.034 | [16] -0.059 | [17] 0.1 | [18] -0.009 | [19] 0 | [20] 0.077

DDX5 (UniProt P17844)
active: [1] -0.426 | [2] -0.589
inactive: [3] 0.103 | [4] 0.149 | [5] -0.115 | [6] -0.083 | [7] 0.101 | [8] 0.066 | [9] 0.018 | [10] 0.019 | [11] -0.055 | [12] -0.206 | [13] -0.07 | [14] 0.041 | [15] 0.025 | [16] -0.206 | [17] -0.075 | [18] -0.021 | [19] 0.14 | [20] -0.085
